Bioassay records (PubChem)
In the library only some 21% were active in any assay of this set; here they are far more common.
TDP1 cell noCPT – qHTS for Inhibitors of human tyrosyl-DNA phosphodiesterase 1 (TDP1): qHTS in cells in absence of CPT; DT40 Tdp1-/- hTDP1 cells, no CPT, ATP luminescence, 48 h; Potency, µM (top dose mostly 46.2 µM), for the others: at the highest dose activity change, negative = growth inhibition, usual class: inhibitors; hit rate 15% among 420,000; AID 686978, 2013; note: potency is the fitted concentration of half-maximal effect; nearly all actives have a fitted effect of over 55% in size
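Stably hTDP1-transfected Tdp1-null chicken DT40 cells were treated with library compounds minus camptothecin and grown for at least 48 hr at 37 °C, after which cellular ATP was quantified by luminescence.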
VP16 counter – inhibits Gal4-VP16 luciferase reporter, ROR gamma counter-screen | Potency, µM (doses to about 53.6 µM), for inactives: at the highest dose activity, negative = inhibition, most hits filed as inhibitors | Drosophila S2 Gal4-VP16 UAS-luciferase, luminescence, 20 h | hit rate 3.5% among 310,000;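 note: Gal4-VP16 expression switched on by copper sulfate through the metallothionein promoter; potency is the fitted concentration of half-maximal effect; nearly all actives have a fitted effect of over 50% in size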
RORgamma inh – inhibitors of mouse ROR gamma transcriptional activity; P51450; Drosophila S2 Gal4-RORgamma UAS-luciferase reporter, 20 h; Potency, µM (doses to about 53.6 µM), without a hit: at the top dose activity change, negative = inhibition, most hits filed as inhibitors; hit rate 5.4% among 310,000; AID 2551; note: potency is the fitted concentration of half-maximal effect; nearly all actives have a fitted effect of over 60% in size
Target sequence (P51450 whole entry, looked up, the tested form may be a part): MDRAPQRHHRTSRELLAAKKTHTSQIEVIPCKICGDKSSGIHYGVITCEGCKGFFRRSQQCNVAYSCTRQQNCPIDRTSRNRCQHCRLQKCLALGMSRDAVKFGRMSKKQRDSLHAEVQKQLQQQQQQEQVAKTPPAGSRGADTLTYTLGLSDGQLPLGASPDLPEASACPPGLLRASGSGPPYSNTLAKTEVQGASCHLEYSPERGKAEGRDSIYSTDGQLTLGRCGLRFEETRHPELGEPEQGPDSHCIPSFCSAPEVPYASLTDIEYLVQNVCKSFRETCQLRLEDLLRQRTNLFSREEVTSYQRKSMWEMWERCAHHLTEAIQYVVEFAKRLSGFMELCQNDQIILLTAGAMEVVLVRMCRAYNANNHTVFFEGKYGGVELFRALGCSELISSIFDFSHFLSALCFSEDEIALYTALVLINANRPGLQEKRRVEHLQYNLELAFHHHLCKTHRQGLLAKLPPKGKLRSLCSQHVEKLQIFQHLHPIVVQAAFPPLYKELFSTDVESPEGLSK
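Drosophila S2 cells stably expressing Gal4-DBD/mouse RORγ fusion under metallothionein promoter plus UAS-luciferase; compound 1 h, then 700 uM CuSO4 induction for 20 h at ambient temperature; inhibition read as reduced luminescence.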
IL1B secr inh – blocks inflammasome-driven IL-1 beta release | activity change, % at 57.5 µM | hit rate 4.7% among 360,000 | AID 743279 | THP-1 LPS/ATP IL-1B secretion, AlphaLISA, 16 h; hits give low values; in the data active = activity change below about -50%; inconclusive = mostly about -30% to -49%
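Secreted IL-1B measured by AlphaLISA bead assay after 16 h compound exposure of THP-1 cells; compounds (final up to 57.5 uM) added 1 h before LPS (250 ng/mL) and ATP (1.25 mM) stimulation; lower signal means less secretion.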
DT40 TDP1 CPT – DT40-hTDP1 cell growth loss with CPT | Potency, µM (highest dose often 46.2 µM), for inactives: at the highest dose activity change, negative = growth inhibition, usual class: inhibitors | hit rate 12% among 420,000 | chicken DT40 Tdp1-/-;hTDP1 cells + 20 nM CPT, ATP luminescence, 48 h; note: potency is the fitted concentration of half-maximal effect; nearly all actives have a fitted effect of over 55% in size
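Cell growth measured by CellTiter-Glo luminescence after a minimum 48 h, 37 C compound exposure with 20 nM CPT in Tdp1-knockout DT40 cells stably expressing hTDP1, seeded 400/well; qHTS titration format.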
ELG1 DNA repair – blocks ELG1-dependent DNA repair in HEK293T cells; HEK293T ELG1-luciferase reporter, luminescence, 16 h; DNA damage induced by 5-fluorouridine; Potency, µM (doses to about 46.1 µM), inactives show top-dose activity change, negative = inhibition, actives largely listed as inhibitors; hit rate 2.3% among 330,000; AID 504467; note: potency is the fitted concentration of half-maximal effect; nearly all actives have a fitted effect of over 55% in size
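HEK293T cells expressing luciferase-tagged ELG1 (2,000/well) received 5-Fluorouridine plus compound or DMSO for 16 hr at 37 °C. Luciferase was read by ONE-Glo luminescence after 30 min at room temperature.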
The depositor's hits bear a star; ? = inconclusive; nt = no result given. Unless noted, calls come from the whole dose curve; as a rule, active = well fitted curve in the direction sought with a large enough effect; inconclusive = small, poorly fitted or top-dose-only effect, or another doubt; inactive = no such curve, though single readings can be large; an effect the other way counts as inactive or inconclusive. % is set by controls: 0 for no effect and ±100 for the full control effect.

SMILES | TDP1 cell noCPT | VP16 counter | RORgamma inh | IL1B secr inh | DT40 TDP1 CPT | ELG1 DNA repair
CCN(CC)S(=O)(=O)c1ccc(NCCc2ccccn2)nc1 | -8% | 5% | 3% | 22 | 1% | 7%
O=C1CCc2cc(S(=O)(=O)Nc3ccccc3)cc3c2N1CC3 | -4% | nt | nt | 23 | 8% | ?
CCc1ccc(-n2c(CSc3nnnn3-c3ccccc3)nc3ccccc3c2=O)cc1 | 18µM* | 5% | 0% | 4 | ? | 0%
Cc1ccc(-n2cnc3c(=O)[nH]cnc32)cc1 | 9% | nt | nt | 2 | -6% | nt
OC(CN1CCCCC1)c1ccc2c3c(cccc13)CC2 (stereo unspecified) | -27% | nt | nt | -1 | 9% | nt
CC(=O)Nc1ccc(S(=O)(=O)Oc2ccccc2N2CCCCC2)cc1 | ? | ? | ? | -12 | ? | 8.2µM*
COc1cc(C(=O)Oc2cccc(Nc3ncnc4ccccc34)c2)cc(OC)c1OC | 16µM* | ? | 33% | -95* | 23µM* | 2.9µM*
Cc1occc1C(=O)N(C)Cc1nc(-c2ccccc2)no1 | ? | -14% | 2% | -11 | ? | 0%
CCOc1ccc(C(=O)Nc2ccc3oc(-c4cccnc4)nc3c2)cc1 | -16% | nt | nt | nt | 1% | nt
Cc1cc(C)cc(-n2ccnc2SCC(=O)Nc2ccc3c(c2)OCO3)c1 | 21µM* | nt | nt | nt | ? | nt
Clc1ccc(Cn2ncc3c(N4CCCCC4)ncnc32)c(Cl)c1 | 12µM* | 10% | 42% | -7 | 23µM* | nt
O=C(C[C@H]1C[C@H](C(=O)N2CCCCC2)[C@@]2(CCc3ccccc3)c3[nH]c4ccc(Cl)cc4c3CCN2C1=O)NCCc1ccccn1 | 18µM* | nt | nt | 0 | ? | ?
COc1ccc(CCNC(=O)c2c(C)nc3ccccn23)cc1 | ? | -20% | ? | 9 | ? | ?
O=[N+]([O-])c1cc(Br)c(O)c(C=Nc2ccc(N3CCOCC3)cc2)c1 | ? | -5% | -3% | 30 | -19% | -5%
Cc1c(C(=O)Nc2nc3ccccc3[nH]2)oc2ccc(Br)cc12 | ? | 4.5µM* | 5.6µM* | -6 | ? | ?
COc1ccc2oc(-c3ccc(C)c(NC(=O)CSc4ccc(Cl)cc4)c3)nc2c1 | ? | 17% | 15% | -8 | -33% | ?
CCCCCSc1nnc(-c2ccccc2NC(C)=O)c(=O)[nH]1 | 3% | 2% | -1% | 4 | 3% | 11%
COc1cc(OC)cc(C(=O)NNc2nc3cc4c(cc3s2)OCO4)c1 | -1% | 13µM* | 4.5µM* | -27 | -3% | 12%
CC(=O)c1c(N2CCN(c3ccccc3)CC2)nc(=S)n(-c2ccccc2)c1C | 21µM* | 1% | 14% | -65* | 23µM* | -5%
COc1cc(-c2nnc(SCc3cc(=O)oc4cc(C)ccc34)o2)cc(OC)c1OC | 29µM* | -9% | -3% | -3 | ? | 12µM*
COCCNC(=O)c1cc(-c2ccccc2OC)on1 | 12µM* | 9% | 9% | 34 | 10µM* | ?
C=CCn1c(OCc2ccccc2)n[nH]c1=S | -23% | 18µM* | 4µM* | 22 | 5% | 0%
CCOC(=O)C1CCCN(C(=O)Cc2ccc(OC)c(OC)c2)CC1 (stereo unspecified) | ? | nt | nt | 41 | -14% | nt
COCCn1cnc2c(c1=O)c1nc3ccccc3nc1n2/N=C/c1cccc(OC)c1 | 12µM* | ? | -27% | 0 | 13µM* | 21µM*
CC(Oc1ccc(Cl)cc1Cl)C(=O)N/N=C1\CCCc2ccccc21 (stereo unspecified) | 26µM* | 0% | -21% | 15 | ? | 2%
